Bioassay records deposited in PubChem by National Center for Advancing Translational Sciences (NCATS).
Only a selection was taken, and hits are over-represented in it overall.
ALOX12 inh = blocks human arachidonate 12S-lipoxygenase | P18054 | purified 12hLO, xylenol orange hydroperoxide absorbance | Potency, µM (titrated, usually from 108 µM), without a hit: at the highest dose activity change, negative = inhibition, usual class: inhibitors | hit rate 1.1% among 580,000 | AID 1671190; also: % is scaled to controls: 0 for no effect and ±100 for the full control effect
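Purified human 12hLO (150 nM final) in 25 mM Hepes, 0.01% Triton X-100, pH 7.0 was preincubated 15 min at room temperature with compound. Then 40 uM arachidonic acid was added, 30 min. Hydroperoxide was read by Fe-XO absorbance ratio 573/405 nm.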
VDR inh = blocks the human vitamin D receptor; VDR-SRC2-3 peptide fluorescence polarization, 2 h; Potency, µM, for inactives: max response, negative = inhibition, hits mostly inhibitors; hit rate 0.93% among 400,000; AID 504847; also: % is scaled to controls: 0 for no effect and ±100 for the full control effect
Target sequence (P11473 whole entry, looked up): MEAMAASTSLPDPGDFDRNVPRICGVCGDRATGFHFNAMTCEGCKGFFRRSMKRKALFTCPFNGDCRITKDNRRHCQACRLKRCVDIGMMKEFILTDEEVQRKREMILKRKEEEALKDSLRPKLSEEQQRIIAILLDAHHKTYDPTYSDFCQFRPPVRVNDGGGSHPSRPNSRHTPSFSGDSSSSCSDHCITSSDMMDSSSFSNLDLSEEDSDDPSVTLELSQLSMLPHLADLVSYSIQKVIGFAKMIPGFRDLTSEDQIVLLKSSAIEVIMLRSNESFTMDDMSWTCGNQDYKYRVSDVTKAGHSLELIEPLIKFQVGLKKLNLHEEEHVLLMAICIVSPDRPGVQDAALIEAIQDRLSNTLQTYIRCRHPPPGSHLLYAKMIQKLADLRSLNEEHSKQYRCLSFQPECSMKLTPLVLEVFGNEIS
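Reagent solutions, kept cold and dark, are dispensed first; compounds are then pinned in at 23 nl, plates briefly spun, and incubated 2 h at ambient temperature. Inhibition of VDR–SRC2-3 peptide binding is read by fluorescence polarization.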
GRP78 ERSR act = inducers of ER stress response in human glioma cells | AID 602332 | U87-MG GRP78 promoter luciferase reporter, 16 h | hit rate 0.02% among 420,000 | Potency, µM, inactives show at the highest dose activation, most hits filed as activators; also: series mostly up to about 76 µM; % of control where 0% means no effect; nearly all actives have a fitted effect of over 35% in size
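ERSR induction read as luciferase luminescence (Bright-Glo, 10 min at room temperature) in stably transfected human U87-MG glioma cells exposed to compounds for 16 h, using GRP78 as sensor.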
G9a block = inhibitors of human histone lysine methyltransferase G9a; Q96KQ7; G9a H3K9 monomethylation, AlphaScreen, 2 h; Potency, µM (doses to about 102 µM), without a hit: at the highest dose activity, negative = inhibition, actives largely listed as inhibitors; hit rate 8.8% among 350,000; AID 504332; also: % is scaled to controls: 0 for no effect and ±100 for the full control effect; nearly all actives have a fitted effect of over 75% in size
Target sequence (Q96KQ7 913-1193 limits assumed): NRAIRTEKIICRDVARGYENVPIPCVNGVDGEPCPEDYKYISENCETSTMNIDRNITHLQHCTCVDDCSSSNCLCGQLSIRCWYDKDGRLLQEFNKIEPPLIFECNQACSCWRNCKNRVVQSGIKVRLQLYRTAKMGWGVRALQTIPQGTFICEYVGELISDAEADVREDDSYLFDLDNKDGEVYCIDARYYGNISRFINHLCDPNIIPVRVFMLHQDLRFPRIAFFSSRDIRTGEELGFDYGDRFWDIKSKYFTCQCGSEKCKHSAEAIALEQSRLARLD
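Methyltransferase reactions run at room temperature for 2 h (20 nM enzyme, 500 nM biotin-H3K9 peptide, 20 uM SAM) after a 15 min compound preincubation; product detected by AlphaScreen beads and anti-H3K9me1 antibody.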
Sfp inh = Sfp phosphopantetheinyl transferase inhibition | Q9F4F7 | Biochemical Sfp PPTase activity, qHTS | Potency, µM, without a hit: largest response in the series, negative = inhibition, actives largely listed as inhibitors | hit rate 3.5% among 310,000 | AID 1490;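 also: the enzyme is Sfp with the accession as filed and its product quenches rhodamine fluorescence; 0% = enzyme reaction without inhibitor and -100% = no enzyme wells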
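Fluorescence-quenching assay with 15 nM Sfp, 5 uM rhodamine-CoA and 12.5 uM BHQ-2-labelled ybbR peptide in pH 7.6 Hepes/MgCl2 buffer. Enzyme was pre-incubated with compound for 15 min at room temperature. Rate was taken from the 30-min fluorescence change (525/598 nm).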
* = called active by the depositor; ? = inconclusive; / = no result shown; ! = not active in a repeat; [ ] = dose if it differs, or a comment. Calls follow the shape of the dose curve; as a rule, active = well fitted curve in the direction sought with a large enough effect; inconclusive = small, poorly fitted or top-dose-only effect, or another doubt; inactive = no such curve, though single readings can be large; an effect the other way counts as inactive or inconclusive. Potency is read from the fitted curve at half-maximal effect.

SMILES	ALOX12 inh	VDR inh	GRP78 ERSR act	G9a block	Sfp inh
COc1ccc(S(=O)(=O)Nc2ccc(S(=O)(=O)Nc3nccs3)cc2)cc1	-4%	-4%	0%	50µM*	24%
Cc1nn(Cc2ccc(F)cc2)c(C)c1NC(=O)c1cc(-c2ccco2)on1	0%	-5%	-7%	56µM*	-15%
Cc1cc(C)c2nc(N3C(=O)C(O)=C(C(=O)c4ccco4)C3c3ccc(O)cc3)sc2c1 (stereo unspecified)	25µM*	79µM*	-3%	?	/
CCOC(=O)c1[nH]c(C)c(C(=O)OCC2CC2(Cl)Cl)c1C (stereo unspecified)	54%	/	/	/	/
Cc1cccc(N2CCN(C(=O)CCC(=O)N3CC(C)Oc4ccc(C)cc43)CC2C)c1 (stereo unspecified)	13%	18%	-6%	45µM*	-5%
CC(=O)c1cccc(NC2c3ccccc3C(=O)N2Cc2ccc3c(c2)OCO3)c1 (stereo unspecified)	12%[57.4 µM]	-9%	0%	?	3%
COc1ccccc1N1CCN(C(c2ccc(N(C)C)cc2)c2nnnn2CCc2ccccc2)CC1 (stereo unspecified)	-12%	19%	-2%	2µM*	-11%
O=C(CNCc1cccnc1)Nc1cc(C(F)(F)F)ccc1N1CCOCC1	-33%	-14%	-3%	/	56µM*
O=C(Cc1ccccc1)NNC(=O)c1cccs1	0%	1%	-1%	13%[59 µM]	9%
Cc1ccc2c(c1)c(C1=NC(=S)NC1=O)c(O)n2C	17%	4%	-2%	40µM*	40µM*
[O-]c1n[n+](-c2ccc(Cl)cc2)cc2ccccc12	-42%	?	-2%	35µM*	12%
NS(=O)(=O)c1ccc(NC(=S)Nc2ccccc2)cc1	4%	/	/	/	/
Cc1ccc(NC(=O)C(C)OC(=O)C2=CN3CCS(=O)(=O)N=C3C=C2)cc1 (stereo unspecified)	-25%	/	/	/	/
COc1ccc(OC)c(NC(=O)[C@H]2C[C@@H]3CCCN3[C@]23C(=O)Nc2c(C)cc(Cl)cc23)c1	-25%	/	/	/	/
Cn1c2ccccc2c2cc(C(=O)OCC(=O)N3CC(=O)Nc4ccccc43)sc21	5%	-10%	-7%	50µM*	-14%
CC(=O)N1CCC(C(=O)Nc2ccc(Cl)cc2)CC1	22%	/	/	/	/
Fc1ccc(/C=N/Nc2ccc3ccccc3c2)c(F)c1	2.5µM*	/	/	/	/
COc1ccc(NC(=O)Nc2ccc(N(C)C)cc2)cc1	0%	3%	-8%	3.5µM*	-5%
Cc1cc(C2=NNC(=Nc3ccccc3)SC2)c(C)n1CC1CCCO1 (stereo unspecified)	-21%	/	/	/	/
Cc1ccc2nc3c(cc(C(N)=S)c(=N)n3CCCOC(C)C)c(=O)n2c1	?	?	-5%	22µM*	45µM*
O=C(CSc1ccc2c(c1)OCCO2)NCc1ccccc1	-2%	0%	-1%	-5%	3%
Cc1ccc(S(=O)(=O)c2nc(-c3ccco3)oc2SCC(N)=O)cc1	?	-4%	1%	?	1%
CC(C)N(CC#CCC(O)(c1ccccc1)c1ccccc1)CCO	?	21%	-1%	13µM*	45µM*
Cc1ccccc1C(=O)Oc1cc(N)n(S(C)(=O)=O)n1	0%	3%	-5%	-20%	1%
Cc1ccc(CC(=O)Nc2cc(C)ccn2)cc1	3%	19%	8%	9%	7%
SMILES	ALOX12 inh	VDR inh	GRP78 ERSR act	G9a block	Sfp inh
O=C(CSc1nc2ccccc2c(=O)n1-c1ccccc1)NC(=O)CN1CCCC1=O	-1%	2%	-4%	50µM*	26%
COc1ccc(S(=O)(=O)c2c(O)c3ccc(C(=O)Nc4cccc(C)c4C)cc3[nH]c2=O)cc1	-29%	/	/	/	/
CSc1ccc(C(=S)N2CCN(C(c3ccccc3)c3ccccc3)CC2)cc1	-13%	?	1%	10µM*	35µM*
CCOC(=O)NCc1ccc2[nH]c(C)cc2c1	-9%	-6%	3%	?	-2%
O=C(COC(=O)CCc1nc2ccccc2n1-c1ccccc1)Nc1ccc(N2CCCCC2)cc1	-13%	1%	-4%	10µM*	0%
NCCCCN	1%	7%	-5%	50µM*!	13%
O=C1Nc2ccccc2/C1=C/c1ccccc1Cl	-2%	?	9%	5%	-15%
O=S(=O)(c1ccc(-c2csc(Nc3ccccc3)n2)cc1)N1CCOCC1	-7%	/	/	/	/
Cc1cccc(N/N=C/c2ccc(C)s2)c1	-24%	9%	7%	?	-3%
CN(C)CCCN1C(=O)C(=O)/C(=C(/O)c2ccncc2)C1c1cccnc1 (stereo unspecified)	-14%	-7%	-5%	?	11%
COc1ccc(NC(=O)CCS(=O)(=O)c2ccc(OC)cc2)cc1	?	-4%	0%	?	-26%
CCOC(=O)c1c(N)sc(=S)c2c1CCC2	?	-29%	-5%	?	32µM*
COc1cc2c(cc1OC)CN(C(=S)Nc1cccc(Cl)c1C)CC2	0%	-9%	-4%	-6%	11%
Cc1ccc(N2CCN(c3ncccc3[N+](=O)[O-])CC2)c(C)c1	-1%	-12%	1%	18µM*	1%
Cc1nnc(SCC(=O)c2ccc(S(=O)(=O)N3CCOCC3)cc2)n1-c1ccccc1	?	?	-6%	?	32µM*
COc1ccc(N2CCN(C(=O)C3(S(=O)(=O)c4ccc(C)cc4)CC3)CC2)cc1	-7%	-10%	-3%	71µM*	16%
Brc1ccccc1OCCCCCN1CCOCC1	?	-3%	-3%	40µM*	-28%
Cc1c(CCC(=O)NC2CCCCCC2)c(=O)oc2cc(O)ccc12	17%	/	/	/	/
O=C(c1ccc(Br)o1)N1CCN(Cc2ccc3c(c2)OCO3)CC1	0%	16%	0%	-18%	7%
Cc1cc(C)nc(N/N=C/C=C/c2ccccc2)n1	-10%	-18%	4%	50µM*	-6%
CC(Sc1ncnc2nc[nH]c12)C(=O)NCCc1ccc(Cl)cc1Cl (stereo unspecified)	-7%	/	/	/	/
O=C(CCCCCC(=O)N(CCO)CCO)N(CCO)CCO	25%	-17%	-6%	40µM*	17%
N[C@@H]1CN(c2ncccn2)C[C@H]1CO	-12%	/	/	/	/
Cc1nnc(N/N=C/c2cccc(OCc3ccc(Cl)c(Cl)c3)c2)n1N	18µM*	?	10%	10µM*	71µM*
CC(C)(C)c1ccc(C(=O)NC(=S)NCc2cccnc2)cc1	?	?	-2%	?	-15%
Oc1ccc(N=Cc2cc(Br)c(N3CCOCC3)o2)cc1	?	-17%	-6%	14µM*	40µM*
FC(F)(F)c1ccc(Cl)c(NC2=NCCCCC2)c1	1%	16%	-1%	29%	10%
